# Test results: PubChem BioAssay (NCI)
# The panel holds about 79,000 compounds, 15% with a hit somewhere; the sample as a whole holds those more often. Unmarked numbers belong to inactive results. Active and inactive are the calls of the source. Rule as the data show it: active = growth inhibition above about 70%; inactive = the rest.
# Test: NCI Yeast Anticancer Drug Screen. Data for the mlh1 strain (AID 171);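 also: 0% = growth of vehicle-treated control cultures of the same strain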
# Conditions: S. cerevisiae mlh1 strain growth inhibition, stronger effect = higher value
# Protocol: Growth inhibition of yeast strains with defined genetic alterations is measured as a screen for potential anti-cancer activity. Selected strains with alterations in DNA damage repair or cell cycle control were exposed to compounds and growth inhibition was measured relative to vehicle treated controls. The strain used in this assay is mlh1
Structure (SMILES),growth inhibition (at 1.2 µM) [%],growth inhibition (at 3.7 µM) [%],growth inhibition (at 11.0 µM) [%],growth inhibition (at 33.0 µM) [%],growth inhibition (at 100.0 µM)
OC(CN1CCCCC1)c1cc(Cl)c(Cl)c(Cl)c1 (stereo not given),5,7,17,18,21%
COC(=O)CSc1nnc(CSc2ccc(Cl)cc2)n1-c1ccccc1,-1,-1,2,9,14%
CC1C(C#N)(C#N)C(C#N)=C(N)C1(Cl)[N+](=O)[O-] (stereo not given),11,28,45,68,89% (active)
CC(=O)OCC1OC(O[C@H]2C=C[C@@H](C(=O)OCc3ccccc3)n3c(=O)n(-c4ccccc4)c(=O)n32)C(OC(C)=O)C(OC(C)=O)C1OC(C)=O (stereo not given in full),-17,-2,-23,39,70% (active)
CC(C)(C)[OH+][O-].[O-]c1ccc(Cl)cc1C=Nc1ccc(Cl)cc1[O-].[O]=[V],8,10,9,15,38%
Clc1cc(Cc2ccc(N=C/C=C/c3ccccc3)c(Cl)c2)ccc1N=C/C=C\c1ccccc1,-16,-9,-17,-10,12%
CCc1nc(N)nc(N)c1-c1ccc(NCCCCCCN)c([N+](=O)[O-])c1,-4,-1,0,-6,-5%
CCOC(=O)Nc1ccc2c(c1)Cc1ccccc1-2,-14,-8,-7,-7,-5%
